Hits are enriched below; roughly 1.8% of the tested compounds scored in any of these assays.
Fam108B counter – counter-screen for RBBP9 inhibitors: inhibitors of mouse Fam108B; recombinant Fam108B, FP-Rh probe fluorescence polarization; inhibition, % at 9.51 µM; 300,000 compounds, 0.33% hits; AID 1947;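 active means inhibition above the screen mean inhibition plus 3 SD, computed separately per campaign, cut at about 18% in these data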;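 further: inhibitors lower polarization as less probe binds the enzyme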
LYPLA1 counter – counter-screen for PME1 inhibitors: inhibitors of human LYPLA1. O75608. recombinant LYPLA1, FP-Rh probe fluorescence polarization. inhibition, % at 5.9 µM. 320,000 compounds, 0.16% hits. AID 2174;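 active means inhibition above the mean of all tested compounds plus 3 SD, set per campaign, cut at about 14% in these data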;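 further: inhibitors block serine hydrolase probe labeling of LYPLA1 so polarization falls; 0% = enzyme with DMSO and 100% = wells lacking LYPLA1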
Target sequence (O75608 whole entry, looked up): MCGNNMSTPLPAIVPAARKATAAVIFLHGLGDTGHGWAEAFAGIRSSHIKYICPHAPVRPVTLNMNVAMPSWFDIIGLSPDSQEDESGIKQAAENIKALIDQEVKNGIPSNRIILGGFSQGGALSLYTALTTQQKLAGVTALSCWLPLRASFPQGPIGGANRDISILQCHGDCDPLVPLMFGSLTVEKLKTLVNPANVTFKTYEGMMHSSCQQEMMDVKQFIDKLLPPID
GSTO1 counter – GSTO1 inhibition, counter-screen for RBBP9 inhibitors. inhibition, % at 5.96 µM. P78417. 300,000 compounds, 1.1% hits. recombinant GSTO1, activity-based probe fluorescence polarization;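 active means inhibition above the campaign mean inhibition plus 3 SD, cut at about 35% in these data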;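 further: 0% = GSTO1-1 with DMSO and 100% = wells lacking GSTO1-1 enzyme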
Target sequence (P78417 whole entry, looked up): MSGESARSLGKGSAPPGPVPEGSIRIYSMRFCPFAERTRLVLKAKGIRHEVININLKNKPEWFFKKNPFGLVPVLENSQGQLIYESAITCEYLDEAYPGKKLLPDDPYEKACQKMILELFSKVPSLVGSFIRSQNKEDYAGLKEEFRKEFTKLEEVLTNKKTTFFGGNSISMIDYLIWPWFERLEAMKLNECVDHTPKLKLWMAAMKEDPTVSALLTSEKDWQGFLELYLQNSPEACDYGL
LYPLA2 counter – counter-screen for PME1 inhibitors: inhibitors of human LYPLA2. O95372. recombinant LYPLA2, FP-Rh probe fluorescence polarization. inhibition, % at 5.9 µM. 320,000 compounds, 0.38% hits;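 active means inhibition above the screen-wide mean plus 3 SD, limit set per campaign, cut at about 26% in these data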;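 further: 0% = LYPLA2 with DMSO and 100% = wells lacking LYPLA2 enzyme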
Target sequence (O95372 whole entry, looked up): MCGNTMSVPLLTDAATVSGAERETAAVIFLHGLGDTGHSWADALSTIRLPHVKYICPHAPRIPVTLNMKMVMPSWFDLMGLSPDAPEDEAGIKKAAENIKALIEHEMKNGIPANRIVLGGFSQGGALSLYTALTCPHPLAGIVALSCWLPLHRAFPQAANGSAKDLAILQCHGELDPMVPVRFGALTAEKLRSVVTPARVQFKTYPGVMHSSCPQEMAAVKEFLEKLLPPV
PME-1 inh – PME-1 (human) inhibition; AID 2130; 320,000 compounds, 0.53% hits; inhibition, % at 5.9 µM; recombinant PME-1, FP-Rh probe fluorescence polarization;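 active means inhibition above the campaign mean of all compounds plus 3 SD, cut at about 26% in these data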;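 further: competitive labeling of PME-1 active site by serine hydrolase directed probe; 0% = PME-1 with DMSO and 100% = wells lacking PME-1 enzyme; inhibitors block probe labeling so polarization falls and inhibition rises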
PAD4 inh – inhibitors of human PAD4; recombinant PAD4, RCA probe fluorescence polarization; Q9UM07; 330,000 compounds, 0.41% hits; inhibition, % at 6.36 µM;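 active means percent inhibition above a cutoff equal to the mean of all tested compounds plus 3 SD, cut at about 15% in these data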;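 further: 0% = PAD4 with RCA probe and DMSO and 100% = probe without PAD4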
Fam108b confirm – Fam108b (mouse) hydrolase inhibition, confirmation assay; shares compounds with Fam108B counter; recombinant Fam108b, FP-Rh probe fluorescence polarization; inhibition, % at 9.51 µM; 930 compounds, 44% hits; AID 1978;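 active means inhibition above a limit from the primary screen, the mean over all compounds plus 3 SD, cut at about 19% in these data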;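 further: 0% = median of active Fam108b wells and 100% = catalytically dead S170A mutant; inhibitors free the probe so polarization falls as inhibition rises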
Fam108b ABPP HTS – inhibits mouse Fam108b in gel-based ABPP; shares compounds with Fam108B counter; recombinant Fam108b, fluorophosphonate probe; inhibition, % at 20 µM; 260 compounds, 44% hits; in the data active means inhibition above about 40%
GSTO1 confirm – GSTO1 (human) inhibition, confirmation; shares compounds with GSTO1 counter; 2,400 compounds, 54% hits; recombinant GSTO1, probe fluorescence polarization; inhibition, % at 5.96 µM;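 active means inhibition above the primary screen's cutoff, its mean inhibition plus 3 SD, cut at about 35% in these data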;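 further: loss of polarization as inhibitors block binding of rhodamine sulfonate ester activity probe; 0% = GSTO1 with DMSO and 100% = wells lacking GSTO1 enzyme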
LYPLA1 confirm – counter-screen for PME1 inhibitors: confirmation of human LYPLA1 inhibitors | shares compounds with LYPLA1 counter | recombinant LYPLA1, FP-Rh probe fluorescence polarization | inhibition, % at 5.9 µM | 480 compounds, 69% hits;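 active means mean inhibition across replicates above the hit cutoff set in the primary screen, cut at about 15% in these data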;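 further: loss of FP-Rh probe labeling of LYPLA1 seen as lower polarization; 0% = LYPLA1 with DMSO and 100% = wells lacking LYPLA1 enzyme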
LYPLA2 conf – counter-screen for PME1 inhibitors: confirmation of human LYPLA2 inhibitors; shares compounds with LYPLA2 counter; recombinant LYPLA2, FP-Rh probe fluorescence polarization; inhibition, % at 5.9 µM; 1,100 compounds, 72% hits;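 active means mean inhibition across replicates above the hit cutoff set in the primary screen, cut at about 26% in these data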;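 further: blocked labeling of the enzyme by serine hydrolase FP-Rh probe lowers polarization; 0% = enzyme with DMSO and 100% = wells lacking LYPLA2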
PAD4 FP conf – confirmation of human PAD4 inhibitors; shares compounds with PAD4 inh; recombinant PAD4, RCA probe fluorescence polarization; inhibition, % at 6.36 µM; 1,200 compounds, 28% hits;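 active means mean inhibition across replicates above the hit cutoff set by the earlier primary screen, cut at about 15% in these data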;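 further: inhibitors block active-site labeling by the probe so polarization falls; 0% = PAD4 with probe and DMSO and 100% = probe without PAD4 enzyme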
* marks the source's active call; other numbers are inactive results; x = no result shown.

SMILES | Fam108B counter | LYPLA1 counter | GSTO1 counter | LYPLA2 counter | PME-1 inh | PAD4 inh | Fam108b confirm | GSTO1 confirm | LYPLA1 confirm | LYPLA2 conf | PAD4 FP conf | others
COC(=O)CCCC1=CC2=C(c3ccccc3)C(=O)C(C)(OC(=O)C3CCCC3)C(=O)C2=CN1C1CCCC1 (stereo not drawn) | 2 | -2 | 26 | 2 | 7 | -15 | x | x | x | x | x
O=C(NC1=C(Nc2ccc(F)cc2)C(=O)c2ccccc2C1=O)c1ccc(Cl)cc1 | 11 | -2 | 22 | 1 | 3 | -8 | x | x | x | x | x
CN(CC(=O)Nc1cccc(F)c1)C(=O)CN1C(=O)C2CC=CCC2C1=O (stereo not drawn) | 2 | -4 | 6 | -2 | -1 | -2 | x | x | x | x | x
COc1ccccc1/C=C1/C(=O)N(c2ccccc2)N=C1C | 1 | -1 | 46* | 2 | -4 | 48* | x | 13 | x | x | -1
OCCNC(=S)Nc1ccc2nsnc2c1 | 28* | 14 | 85* | 12 | 24 | 28* | -1 | x | x | x | 6
Cn1nc(-c2ccc(Cl)cc2)nc2c(=O)n(C)c(=O)nc1-2 | 71* | 85* | 91* | 90* | 37* | 75* | 73* | 92* | 85* | 89* | x
O=C(O)c1ccc(S(=O)(=O)/N=C2\C=C(Nc3ccccc3F)C(=O)c3ccccc32)cc1 | 49* | 7 | 91* | 26* | 26 | 67* | 66* | 93* | x | 75* | 65* | Fam108b ABPP HTS=85*
COc1ccc(S(=O)(=O)N2CCCOC2CNC(=O)C(=O)NCc2ccccn2)cc1 (stereo not drawn) | -4 | 0 | 2 | 8 | -1 | -7 | x | x | x | x | x
COC(=O)CCSc1cc(NCCOC(C)=O)c([N+](=O)[O-])c2nonc12 | 3 | -2 | 4 | -4 | 5 | -11 | x | x | x | x | x
CCCN=C1N(C)C[C@@H]2[C@@H]3C(=O)N(C)C(=O)[C@@H]3[C@](C)(C(=O)OC)N12 | x | x | x | x | x | 0 | x | x | x | x | x
O=C(CCCn1cncn1)N1CCCC(N2CCN(c3ccc(F)cc3)CC2)C1 (stereo not drawn) | -1 | -3 | -4 | -1 | -2 | 1 | x | x | x | x | x
COc1ccc(-c2nc(CC(=O)Nc3cccc(S(=O)(=O)NC4=NCCC4)c3)cs2)cc1 | x | 16* | x | 2 | -2 | -1 | x | x | -1 | x | x
CCOC(=O)CCc1c(C)nc(SCC(=O)O)c(C#N)c1C | -7 | -6 | 4 | -4 | -1 | -3 | x | x | x | x | x
CSc1ccc(CN(C)Cc2nc3ccccc3c(=O)[nH]2)cc1 | 0 | -2 | 6 | -3 | 1 | 3 | x | x | x | x | x
Cc1ccc2nc(NCc3ccccc3)c(C=NCc3cccnc3)c(=O)n2c1 | 0 | 1 | -11 | 12 | -1 | -2 | x | x | x | x | x
Cc1cc2nc3ccc(N(C)C)cc3nc2cc1N | 32* | 32* | 47* | 33* | 40* | 29* | 19* | 42* | 19* | 24 | 31*
CC(C)NC[C@@H](O)COc1cccc2ccccc12 | -4 | -6 | 2 | -4 | -1 | -1 | x | x | x | x | x
COc1cccc(N=Nc2c(C)[nH]n(-c3ccccc3)c2=O)c1 | 5 | 1 | 1 | 0 | 4 | -1 | x | x | x | x | x
CCn1c(CSc2n[nH]c(N)n2)nc2cc(C(=O)O)ccc21 | 30* | 39* | 22 | 38* | 31* | 51* | 41* | x | 35* | 35* | 58* | Fam108b ABPP HTS=0
CCN(CC)C(=O)C1c2ccccc2Oc2ccccc21 | 47* | 58* | 44* | 72* | 70* | 80* | 3 | 9 | 2 | 3 | 7
CCCCN(C(=O)COC(=O)COc1c(C)cc(C)cc1C)c1c(N)n(CCC)c(=O)[nH]c1=O | 1 | 2 | 15 | 4 | -2 | -9 | x | x | x | x | x
CCc1ccc(OCC(O)CN2CCN(c3ccccc3)CC2)cc1 (stereo not drawn) | 2 | 3 | -3 | 6 | -4 | -4 | x | x | x | x | x
Cc1cc(C)c(S(=O)(=O)/N=C2\C=C(Nc3ccc(C(=O)O)cc3)C(=O)c3ccccc32)c(C)c1 | 40* | -5 | 85* | 11 | 15 | 53* | 59* | 89* | x | x | 40* | Fam108b ABPP HTS=0
COc1cccc2c1C(=O)c1c(O)c3c(c(O)c1C2=O)C[C@@](O)(C(=O)CO)C[C@@H]3O[C@H]1C[C@H](N)[C@@H](O)[C@H](C)O1 | 36* | 57* | 44* | 41* | 46* | 56* | 35* | 33 | 56* | x | 64* | Fam108b ABPP HTS=35
COc1ccc(S(=O)(=O)/N=C2\C=C(Nc3ccc(O)cc3)C(=O)c3ccccc32)cc1 | 28* | -10 | 94* | -8 | 36* | 62* | 37* | 89* | x | x | 58* | Fam108b ABPP HTS=65*
SMILES | Fam108B counter | LYPLA1 counter | GSTO1 counter | LYPLA2 counter | PME-1 inh | PAD4 inh | Fam108b confirm | GSTO1 confirm | LYPLA1 confirm | LYPLA2 conf | PAD4 FP conf | others
Cn1c(=O)c(Nc2ccc(Cl)cc2)c2c3c(cccc31)C(=O)c1ccccc1-2 | 32* | 20* | 19 | 33* | 31* | 33* | 34* | x | 34* | 25 | 50* | Fam108b ABPP HTS=0
COCCN(C(=O)COC(=O)CCCOc1ccc(OC)cc1)c1c(N)n(Cc2ccccc2)c(=O)[nH]c1=O | -2 | 1 | 5 | 0 | 1 | 5 | x | x | x | x | x
COC(=O)c1cc(C)nc2c1C(=O)C(=O)C=C2N1CCOCC1 | 71* | 72* | 99* | 79* | 36* | 72* | 82* | 95* | 91* | 93* | 67* | Fam108b ABPP HTS=0
C#CCOCCOCCOCCNc1nc(N2CCN(C(=O)C([C@@H](C)O)n3cc([C@@H](N)CCCCN)nn3)CC2)nc(N2CCN(C(=O)[C@H](CCCN=C(N)N)n3cc(C(N)[C@@H](C)CC)nn3)CC2)n1 (stereo partly drawn) | x | x | x | x | x | -1 | x | x | x | x | x
CSc1nsc(/C=C/Nc2ccc(O)cc2C)c1C#N | 21* | 22* | 69* | 30* | 51* | 29* | 14 | x | -7 | -7 | -2
CCOc1ccc2c(c1)C(C)=CC(C)(C)N2C(=O)Nc1ccccc1F | 6 | 0 | 42* | 7 | 6 | -6 | x | 3 | x | x | x
O=c1[nH]c(CN2CCN(C/C=C/c3ccccc3)CC2)nc2cc(Cl)ccc12 | 3 | 34* | -2 | 32* | 1 | 0 | x | x | 41* | 31* | x
C#CCOc1ccc(/C=C2/C(=O)N(c3cccc(C(=O)O)c3)N=C2C)cc1OC | 2 | 0 | 70* | -4 | 3 | 39* | x | 8 | x | x | 3

Source: PubChem BioAssay
